# In PubChem BioAssay (NCI):
# Compounds without any hit were thinned out: in the full panel of roughly 83,000, 20% have a hit.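 Compound tested at a single concentration for 48 hours in 96-well plates; a percent growth value below 10 was scored as active.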 The source made the active and inactive calls.
# System: K-562 leukemia
# Experiment: NCI-60 one-dose screen, 48 h (100 = growth as untreated, 0 = no growth, -100 = all killed)
# Conditions: 10 µM unless noted
row,Structure (SMILES),growth
1,O=C(Nc1ncc(Cc2ccccc2)s1)c1sc2ccccc2c1Cl,12.1% (inactive)
2,Cc1ccccc1N1CCN(C(=S)c2ccccc2)CC1,107% (inactive)
3,CC(C)(C)c1ccc(S(=O)(=O)Oc2ccc(-c3sc4cc(OS(=O)(=O)c5ccc(C(C)(C)C)cc5)ccc4c3C(=O)c3ccc(OCCN4CCCCC4)cc3)cc2)cc1,103% (inactive)
4,CCn1cc(C(=O)N/N=C/c2ccccc2)c(=O)c2cc(F)c(N3CCNC(C)C3)c(F)c21 (stereo unspecified),-39.4% (active)
5,COC1/C=C/OC2(C)Oc3c(C)c(O)c4c(O)c(c(/C=N/N(c5ccccc5)c5ccccc5)c(O)c4c3C2=O)NC(=O)C(C)=C/C=C/C(C)C(O)C(C)C(O)C(C)C(OC(C)=O)C1C (stereo unspecified),72.4% (inactive)
6,CS(=O)(=O)c1ccc(-c2nc3ccccc3n2CC(=O)N/N=C/c2ccccc2)cc1,92.3% (inactive)
7,CC(=O)O[C@H]1CC[C@]2(C)[C@H]3CC=C4[C@@H]5CC(C)(C)CC[C@]5(C(=O)N5CCN(CCC#N)CC5)CC[C@@]4(C)[C@]3(C)CC[C@H]2C1(C)C,10% (inactive)
8,C[N+]1=C(/C=C/c2ccccc2Cl)C(C)(C)c2ccccc21,77.3% (inactive)
9,COC(=O)/C=C1/SC(=Nc2ccc(F)cc2)N(CCc2c[nH]c3ccc(O)cc23)C1=O,37.7% (inactive)
10,Cc1c2ccccc2nc2cc3c(cc12)[C@H]1CC[C@]2(C)C(=O)CC[C@H]2[C@@H]1CC3,90.2% (inactive)
11,O=C(/C=C/C12c3ccccc3C(c3ccccc31)C1C(=O)NC(=O)C12)c1ccco1 (stereo unspecified),12.9% (inactive)
